For seven compounds, Potency and outcome results are on record in PubChem BioAssay (Tox21).

In assay [1] the target is Progesterone receptor (Homo sapiens) (UniProt P06401). Put plainly: qHTS assay to identify small molecule agonists of the progesterone receptor (PR) signaling pathway (AID 1346784; calls by dose curve; note: nearly all actives have a fitted effect of over 30% in size). The method in brief: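 Cells (PR-UAS-bla HEK 293T, GripTite) were plated in assay medium containing 2% charcoal-stripped FBS and incubated 6 hr. Test compounds in DMSO were added for 16 hr at 37C. FRET substrate was then loaded for 2 hr at room temperature before fluorescence reading.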
(In general: qHTS replaces the single test concentration by a dilution series.)

Assay [2] shares this target. Briefly: qHTS assay to identify small molecule antagonists of the progesterone receptor (PR) signaling pathway (AID 1346795; active = well fitted inhibition curve with a large enough effect in the signal ratio in the repeat runs, not every such curve was filed as active; the % refers to the signal ratio). The method in brief: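 Antagonist mode: compounds tested against 1 nM (final) promegestone stimulation in HEK293T cells expressing PR-UAS-bla reporter, 16 hr at 37C, 5% CO2; beta-lactamase activity detected via B/G FRET substrate after 2 hr at room temperature.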

Assay [3] can be described thus: qHTS assay to identify small molecule antagonists of the progesterone receptor (PR) signaling pathway - cell viability counter screen (AID 1346798). Note: series mostly up to about 92 µM; nearly all actives have a fitted effect of over 50% in size. The method in brief:
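Counter screen for cytotoxicity: viability of PR-UAS-bla HEK293T cells was measured with CellTiter-Glo luminescence following 16 hr compound exposure in the presence of R5020.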

A short description of assay [4]: qHTS assay to identify small molecule agonists of the progesterone receptor (PR) signaling pathway - cell viability counter screen (AID 1346799; calls by dose curve; note: nearly all actives have a fitted effect of over 45% in size). In outline:
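Cells (PR-UAS-bla HEK293T) are plated at 3,000/well in 2% charcoal-stripped FBS medium, rested 6 hr, dosed and incubated 16 hr at 37C. CellTiter-Glo is then added and luminescence measured after 30 min at room temperature.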

Assay [5] is described as follows: qHTS assay to identify small molecule antagonists of the TGF-beta/Smad signaling pathway - cell viability counter screen (AID 1346824). Note: nearly all actives have a fitted effect of over 50% in size. In outline:
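Cytotoxicity counter-screen run in the same wells as the beta-lactamase Smad reporter read: CellTiter-Glo luminescence after 30 min at room temperature. HEK 293T SBE-bla cells had 5 hr compound exposure at 37 C with TGF-beta1 (0.25 ng/mL stock).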

Assay [6] can be described thus: qHTS assay to identify small molecule agonists of the TGF-beta/Smad signaling pathway - cell viability counter screen (AID 1346829). Note: top concentration of the series differs between compounds; nearly all actives have a fitted effect of over 45% in size. The method in brief:
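SBE-bla HEK 293T cells plated overnight, compound exposure 5 hr at 37 C. Viability read in the same wells by CellTiter-Glo luminescence after 30 min at room temperature, following the beta-lactamase read.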

For assay [7], the target named is Thyrotropin-releasing hormone receptor (Homo sapiens) (UniProt P34981). Briefly: qHTS assay to identify small molecule antagonists of the thyrotropin-releasing hormone receptor (TRHR) signaling pathway (AID 1346877; active = well fitted inhibition curve with a large enough effect in the repeat runs, not every such curve was filed as active; note: series mostly up to about 51 µM). In outline:
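Intracellular calcium fluorescence, read kinetically every second over 3 min, reports TRH-evoked signalling in HEK293 cells carrying TRHR. Test compounds were added 5 min ahead of a 1 nM TRH challenge.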

The target is the same in assay [8]. Briefly: qHTS assay to identify small molecule agonists of the thyrotropin-releasing hormone receptor (TRHR) signaling pathway (AID 1346891; calls by dose curve;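 note: HEK293 cells expressing TRHR with calcium dye readout; series mostly up to about 58 µM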). The method in brief: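 Cells: TRHR-Hek293, seeded and incubated 18 h. Dye loading: 2 h at 37 °C. Compound added from DMSO stock by pin tool. Read-out: kinetic calcium fluorescence over 3 min.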
Assay [9] is described as follows: Human pregnane X receptor (PXR) small molecule agonists, qHTS cell viability counter screen (AID 1346977). Note: nearly all actives have a fitted effect of over 50% in size. In outline:
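Cytotoxicity counter screen run in the same wells as the PXR luciferase assay, using PXR-Luc HepG2 cells in charcoal-stripped serum medium. Viability: CellTiter-Fluor fluorescence after 24hr compound treatment.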

Assay [10] in a line: Caspase-3/7 induction in HepG2 cells by small molecules, qHTS assay (AID 1346978). Note: nearly all actives have a fitted effect of over 15% in size. In outline:
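Caspase-3/7 induction was measured by Caspase-Glo 3/7 luminescence (30 min, room temperature) after a 17 hr compound exposure of wild-type HepG2 cells seeded at 2,000 per well and pre-incubated 5 hr.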

Assay [11] is described as follows: Caspase-3/7 induction in CHO-K1 cells by small molecules, qHTS cell viability counter screen (AID 1346979). Note: nearly all actives have a fitted effect of over 35% in size. In outline: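 Cytotoxicity counter screen run in parallel with the caspase-3/7 assay: CHO-K1 cells, 16hr compound treatment at 37C, then CellTiter-Fluor for 1hr before fluorescence reading.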
Assay [12] is described as follows: Caspase-3/7 induction in CHO-K1 cells by small molecules, qHTS assay (AID 1346980). Note: nearly all actives have a fitted effect of over 15% in size. In outline: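 Luminescent Caspase-Glo 3/7 read (30min, room temperature) quantified apoptosis induction. Cells were wild-type CHO-K1, treated with compound for 17hr at 37 C and 5% CO2.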
For assay [13], the target named is Nuclear receptor subfamily 1 group I member 2 (Homo sapiens) (UniProt O75469). Briefly: Human pregnane X receptor (PXR) small molecule agonists, qHTS assay (AID 1346982). Note: nearly all actives have a fitted effect of over 35% in size. In outline: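 Luciferase signal from ONE-Glo (30 min, room temperature) measured activation of hPXR-driven CYP3A4 reporter expression in PXR-Luc HepG2 cells treated with compounds for 24 hr at 37 C.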

The target in assay [14] is Cytochrome P450 2D6 (Homo sapiens) (UniProt P10635). Briefly: Cytochrome P450 Family 2 Subfamily D Member 6 (CYP2D6) small molecule antagonists: luciferase reporter qHTS assay (AID 1671196). Note: nearly all actives have a fitted effect of over 50% in size. Note: potency is the fitted concentration of half-maximal effect. In outline: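 Read-out is luminescence from luciferin formed by CYP2D6 turnover of a proluciferin substrate, recorded as relative luminescence units. Reactions ran 1 h at room temperature after NADPH regeneration solution was added.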

In assay [15] the target is Cytochrome P450 2C19 (Homo sapiens) (UniProt P33261). Briefly: Cytochrome P450 Family 2 Subfamily C Member 19 (CYP2C19) small molecule antagonists: luciferase reporter qHTS assay (AID 1671197). Note: nearly all actives have a fitted effect of over 65% in size. Note: potency is the fitted concentration of half-maximal effect. The method in brief: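 P450-Glo CYP2C19 system: enzyme-substrate mix with compound 10 min at room temperature, then NADPH regeneration solution, 1 h at 37C. Proluciferin-to-luciferin conversion detected by luminescence after 20 min with detection reagent; ketoconazole as positive control.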

A short description of assay [16]: Caspase-3/7 induction in HepG2 cells by small molecules, qHTS cell viability counter screen (AID 1346981). Note: series mostly up to about 92 µM; nearly all actives have a fitted effect of over 30% in size. In outline:
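HepG2, WT, 2,000 cells/well; 5 hr pre-incubation 37 C/5% CO2; compound pin-transferred from DMSO; 16 hr exposure; CellTiter-Fluor, 1 hr; fluorescence read.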

Assay [17] in a line: qHTS assay to identify small molecule agonists of the TGF-beta/Smad signaling pathway (AID 1346859; active = well fitted activation curve with a large enough effect in the signal ratio in the repeat runs, not every such curve was filed as active; the % refers to the signal ratio; note: series mostly up to about 77 µM). In outline: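 Reporter line: HEK 293T with stably integrated SBE-controlled beta-lactamase. Compound exposure lasts 5 hr at 37 C and 5% CO2; substrate loading follows for 2 hr at room temperature, with emission read at 460 and 530 nm.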

SMILES strings stand for the structures. A number with no mark means an inactive call. Records with an inconclusive call do not appear. Activity calls are given as the source filed them. Unless noted, calls come from the whole dose curve; as a rule, active = well fitted curve in the direction sought with a large enough effect in the repeat runs; inconclusive = weak or mixed curves; inactive = no such curve, though single readings can be large; an effect the other way counts as inactive or inconclusive.

Thyrotropin-releasing hormone receptor (Homo sapiens), sequence (P34981 whole entry, looked up): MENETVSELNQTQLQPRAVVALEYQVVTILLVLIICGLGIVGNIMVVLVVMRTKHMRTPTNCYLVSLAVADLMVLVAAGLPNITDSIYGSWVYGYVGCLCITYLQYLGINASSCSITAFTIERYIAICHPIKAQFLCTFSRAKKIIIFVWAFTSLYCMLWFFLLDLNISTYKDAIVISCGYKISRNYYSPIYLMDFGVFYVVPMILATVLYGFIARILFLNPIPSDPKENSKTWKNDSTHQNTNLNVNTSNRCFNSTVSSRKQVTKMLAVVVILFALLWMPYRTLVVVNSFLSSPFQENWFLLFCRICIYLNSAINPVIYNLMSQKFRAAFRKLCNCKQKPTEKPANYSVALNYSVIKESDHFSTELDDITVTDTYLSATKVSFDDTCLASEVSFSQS
Cytochrome P450 2D6 (Homo sapiens), sequence (P10635 whole entry, looked up): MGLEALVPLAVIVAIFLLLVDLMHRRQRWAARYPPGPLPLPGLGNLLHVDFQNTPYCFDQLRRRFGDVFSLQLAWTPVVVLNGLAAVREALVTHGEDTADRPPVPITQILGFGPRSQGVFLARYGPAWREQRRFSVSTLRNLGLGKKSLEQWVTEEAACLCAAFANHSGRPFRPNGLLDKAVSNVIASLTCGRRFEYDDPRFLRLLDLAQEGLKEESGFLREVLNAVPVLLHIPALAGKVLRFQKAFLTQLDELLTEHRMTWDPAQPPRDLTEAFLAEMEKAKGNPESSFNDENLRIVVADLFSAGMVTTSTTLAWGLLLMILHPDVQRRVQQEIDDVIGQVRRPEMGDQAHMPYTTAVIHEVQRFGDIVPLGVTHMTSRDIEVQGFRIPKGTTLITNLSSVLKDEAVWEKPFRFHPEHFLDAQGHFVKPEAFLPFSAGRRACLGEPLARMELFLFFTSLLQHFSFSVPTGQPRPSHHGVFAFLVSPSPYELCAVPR
Progesterone receptor (Homo sapiens), sequence (P06401 whole entry, looked up): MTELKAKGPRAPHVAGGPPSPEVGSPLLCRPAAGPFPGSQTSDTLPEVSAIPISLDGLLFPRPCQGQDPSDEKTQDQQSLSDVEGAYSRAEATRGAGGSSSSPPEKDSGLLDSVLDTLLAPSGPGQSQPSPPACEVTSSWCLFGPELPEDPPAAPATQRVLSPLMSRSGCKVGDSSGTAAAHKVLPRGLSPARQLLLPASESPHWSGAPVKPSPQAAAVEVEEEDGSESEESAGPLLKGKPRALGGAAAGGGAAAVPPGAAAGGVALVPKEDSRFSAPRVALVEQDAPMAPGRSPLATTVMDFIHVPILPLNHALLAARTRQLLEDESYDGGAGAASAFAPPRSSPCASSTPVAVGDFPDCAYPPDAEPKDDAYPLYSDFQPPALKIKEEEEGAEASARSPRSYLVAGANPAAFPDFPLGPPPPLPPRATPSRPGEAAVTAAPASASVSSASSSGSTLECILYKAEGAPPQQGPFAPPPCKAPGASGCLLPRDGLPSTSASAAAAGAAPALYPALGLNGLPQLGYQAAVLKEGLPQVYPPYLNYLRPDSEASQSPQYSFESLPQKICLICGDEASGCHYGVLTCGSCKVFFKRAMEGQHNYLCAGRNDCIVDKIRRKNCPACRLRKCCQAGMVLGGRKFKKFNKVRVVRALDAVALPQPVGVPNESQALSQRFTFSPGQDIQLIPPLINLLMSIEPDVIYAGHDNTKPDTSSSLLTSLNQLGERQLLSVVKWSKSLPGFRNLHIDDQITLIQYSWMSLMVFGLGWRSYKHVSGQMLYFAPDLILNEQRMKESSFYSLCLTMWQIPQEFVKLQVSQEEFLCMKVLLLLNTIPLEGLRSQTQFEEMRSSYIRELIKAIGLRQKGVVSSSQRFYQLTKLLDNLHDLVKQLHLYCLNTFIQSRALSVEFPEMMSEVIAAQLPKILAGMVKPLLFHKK
Nuclear receptor subfamily 1 group I member 2 (Homo sapiens), sequence (O75469 whole entry, looked up): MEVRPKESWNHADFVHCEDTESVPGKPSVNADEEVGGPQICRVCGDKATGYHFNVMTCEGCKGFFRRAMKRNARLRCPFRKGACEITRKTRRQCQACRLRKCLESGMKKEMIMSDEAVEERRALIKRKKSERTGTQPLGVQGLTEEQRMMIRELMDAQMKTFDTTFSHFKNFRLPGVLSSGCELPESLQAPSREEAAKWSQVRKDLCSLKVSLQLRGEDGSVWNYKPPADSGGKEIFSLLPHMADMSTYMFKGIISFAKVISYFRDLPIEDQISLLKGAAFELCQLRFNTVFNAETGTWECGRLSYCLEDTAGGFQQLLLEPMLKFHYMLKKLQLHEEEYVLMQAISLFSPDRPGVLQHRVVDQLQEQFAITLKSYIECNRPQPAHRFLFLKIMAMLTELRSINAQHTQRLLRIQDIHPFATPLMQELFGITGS
Cytochrome P450 2C19 (Homo sapiens), sequence (P33261 whole entry, looked up): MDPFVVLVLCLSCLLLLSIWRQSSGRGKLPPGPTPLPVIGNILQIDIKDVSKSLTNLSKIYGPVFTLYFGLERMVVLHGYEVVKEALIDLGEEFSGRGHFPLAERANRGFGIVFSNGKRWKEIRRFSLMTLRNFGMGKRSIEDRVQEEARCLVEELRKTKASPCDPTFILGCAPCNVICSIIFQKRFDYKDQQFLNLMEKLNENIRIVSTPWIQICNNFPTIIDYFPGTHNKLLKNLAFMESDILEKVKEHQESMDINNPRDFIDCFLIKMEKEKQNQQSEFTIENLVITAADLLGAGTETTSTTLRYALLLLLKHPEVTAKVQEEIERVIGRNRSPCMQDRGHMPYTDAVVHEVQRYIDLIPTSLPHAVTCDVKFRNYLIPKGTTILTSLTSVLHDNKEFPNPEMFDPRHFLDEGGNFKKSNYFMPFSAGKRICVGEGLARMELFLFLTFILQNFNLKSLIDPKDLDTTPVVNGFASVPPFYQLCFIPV

As to `CC(=O)c1sc(C)nc1C`, the Potency entry in assay [1], in assay [2], in assay [3], in assay [4], in assay [9] and in assay [10] was “inactive” each time. Further, the Potency entry in assay [11], in assay [13], in [14] and in assay [15] was “inactive” each time. Further, the result in assay [5], in assay [6], in assay [7], in assay [8] and in [12] was inactive.

Regarding `CC(C)(C)NC(N)=O`, the Potency result in [1], in [2], in assay [3], in assay [4], in [9] and in assay [11] was “inactive” in each case. Further, the Potency entry in [16], in assay [13] and in assay [14] was “inactive” each time. For the same compound, the compound was called inactive in [5], in assay [6], in assay [7], in [8] and in assay [12]. Moreover, in assay [15], the Potency is 71 µM (active).

For `CC(C)N(c1ccccc1)C(C)C`, the Potency entry in assay [1], in assay [2], in assay [3], in [4], in [9] and in assay [10] was “inactive” throughout. Moreover, the Potency entry in assay [11], in assay [16], in assay [14] and in assay [15] was “inactive” throughout. Moreover, the compound was called inactive in [5], in assay [6], in assay [17] and in [12].

For the compound `CCCCCCCCCCl`, the Potency result in assay [1], in assay [2], in assay [3], in assay [4], in assay [9] and in assay [10] was “inactive” each time. The Potency entry in assay [11], in [16] and in [13] was “inactive” throughout. For the same compound, the call in assay [5], in [6], in assay [7] and in [12] was inactive. Further, the Potency in [14] is 40.3 µM (active).

Consider `CCCCCCN`, for which the Potency entry in [1], in assay [2], in assay [3], in assay [4], in assay [9] and in assay [10] was “inactive” in each case. Besides, the Potency result in [11], in assay [16], in assay [13] and in [15] was “inactive” each time. Also, the call in assay [5], in [6], in [7], in assay [8] and in assay [12] was inactive.

In the case of `CC(C)(C)c1nnc(NS(=O)(=O)c2ccc(N)cc2)s1`, the Potency entry in assay [1], in assay [2], in assay [3], in assay [4], in assay [9] and in [10] was “inactive” each time. Also, the Potency entry in [11], in assay [16], in assay [13] and in assay [15] was “inactive” in each case. For the same compound, the compound was called inactive in assay [5], in assay [6], in assay [17] and in assay [12].

With `CCCN1C[C@H](CSC)C[C@@H]2c3cccc4[nH]cc(c34)C[C@H]21`, the Potency result in assay [1], in assay [2], in assay [3], in [4], in assay [9] and in assay [10] was “inactive” in each case. Moreover, the Potency entry in [11], in assay [16] and in assay [13] was “inactive” throughout. Also, the call in assay [5], in assay [6], in assay [7], in assay [8] and in [12] was inactive. In assay [14], the Potency was 0.155 µM (active).
